Experimental findings from PubChem BioAssay AID2501 (Southern Research Specialized Biocontainment Screening …, 2010) are described below.

Out of some 2,200 compounds screened, about 1,200 (55%) were called active. The set was probably picked from earlier hits. The list shows a part of the results. Values without a mark were called inactive. No cut-off is given here; in the data, nearly all actives have IC50 up to about 92 µM.

The nature of this assay: counter assay for TAg ATPase ADP read-out – biochemical, ADP-Hunter, fluorescence, counter-screen (AID 2501).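 For inhibition: 0% = enzyme with vehicle and 100% = reference inhibitor wells; higher means more inhibition.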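 Note: purified T antigen ATPase.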 To be noted: series mostly up to 100 µM; inhibition: at the top concentration. Background: Counterscreens check selectivity or assay interference.
Usually inhibition stands for the drop in the measured response relative to a control, in per cent. For the compound `CC1CCCN(Cc2nc(Cc3ccccc3Cl)no2)C1` (stereo unspecified), the “inhibition” value was -5.63%.

For orientation: IC50 means the point on the concentration scale where inhibition reaches its midpoint. Regarding `O=C(C1=C[C@@H](c2ccc(Br)cc2)C[C@@H](OCCCCO)O1)N1CCOCC1`, the “inhibition” value is 10.4%.

As for `CC(C)(C)c1ccc(-c2nc(O)c(CC(=O)O)s2)cc1`, the “inhibition” value is 26.8%.

For `CC(C)CC(NC(=O)C1CCC(=O)N1C(=O)OCc1ccccc1)C(=O)NC(Cc1ccccc1)C(N)=O` (stereo unspecified), the “inhibition” value is -23%.

On to `CCOc1ccc2ccccc2c1C(=O)N[C@@H]1C(=O)N2[C@@H]1SC(C)(C)[C@@H]2C(=O)O`, for which the “inhibition” value was 25.5%.

Consider `Cc1ccc(C)n1/N=C1/NC(=O)CS1`, for which the “inhibition” value was -36%.

With `O=c1[nH]c(=S)[nH]c2[nH]c(=S)[nH]c12`, the IC50 is 52.7 µM (active).

Regarding `CC(C)Nc1nc(Cl)nc(Nc2ccccc2)n1`, the “inhibition” value was -23.3%.

Take `CC(C)(C)c1cc(C(=O)N/N=C/c2ccc(O)cc2)n(-c2ccccc2)n1`: the IC50 was 61.4 µM (active).

Consider `COc1cc(/C=N/Nc2nncn2/N=C/c2ccc(O)c(OC)c2)ccc1O`, for which the IC50 is 4.48 µM (active).

Turning to `O=C(O)c1cc(-c2ccco2)nc2cc3ccccc3cc12`, the “inhibition” value was 8.1%.

On to `Oc1ccc(Nc2nc(N3CCCC3)c3ccccc3n2)cc1`, for which the half-maximal inhibitory concentration (IC50) is 4.06 µM (active).

As to `CC(C)C1Cc2c(sc3c2c(=O)n(-c2ccccc2)c2n[nH]c(=S)n32)CO1` (stereo unspecified), the 50% inhibitory concentration (IC50) is 21.9 µM (active).

Turning to `COc1ccc2[nH]c3c(=O)n(CCCCC(=O)NCCN4CCCC4)c(=S)[nH]c3c2c1`, the IC50 is 6.28 µM (active).

With `CS(=O)(=O)c1ccc2c(c1)SC1=NC(=O)/C(=C/c3ccco3)C(=N)N12`, the “inhibition” value is 2.61%.

Turning to `c1csc(CN2CCOCC2)c1`, the “inhibition” value is -24.8%.

Regarding `O=C1c2c(O)cc(O)cc2O[C@H](c2ccc(O)c(O)c2)[C@H]1O`, the IC50 is 5.9 µM (active).

For the compound `O=C(N/N=C/c1ccc(O)c(O)c1)C1CC1`, the 50% inhibitory concentration (IC50) was 4.15 µM (active).

As to `Oc1cc(O)cc(/C=C/c2ccc(O)c(O)c2)c1`, the “inhibition” value was 21.8% [at 50 µM].

Consider `CC(C)c1ccc(S(=O)(=O)N2CCN(CC(=O)c3ccc(O)c(O)c3)CC2)cc1`, for which the IC50 was 5.79 µM (active).

Consider `CCOc1ccc(NC(=O)Cn2sc3nc(C)cc(C)c3c2=O)cc1`, for which the “inhibition” value is 9.54%.

As for `COc1cc(/C=C2\C(=O)ON=C2c2ccc(Cl)cc2)ccc1O`, the IC50 was 18.5 µM (active).

Turning to `CN(C)c1ccc(NC(=O)C(=O)C2C(=O)Nc3ccccc32)cc1` (stereo unspecified), the IC50 was 1.57 µM (active).

`CCCCCCN=C(C)c1ccccc1O`: the “inhibition” value is -32.1%.

For the compound `CC(C)c1ccc(CNc2nnnn2C)cc1`, the “inhibition” value was -26.9%.

In the case of `CCCCN1Cc2c(nc3cc(-c4ccco4)[nH]n3c2=O)C1=O`, the IC50 is 9.07 µM (active).

Turning to `O=C1C=C(Nc2ccc(O)cc2)CC(c2ccco2)C1` (stereo unspecified), the IC50 is 3.1 µM (active).

With `Oc1ccc(O)c(-c2cnns2)c1`, the IC50 was 28.1 µM (active).

`O=C(CCn1c(=O)oc2cc(Cl)ccc21)Nc1ccc(O)cc1`: the IC50 is 3.84 µM (active).

As to `O=C1CCCN1CCCNC(=S)Nc1ccc(Nc2ccccc2)cc1`, the concentration for half-maximal inhibition (IC50) was 6.41 µM (active).

`CCCCC/C=C\C/C=C\C/C=C\C/C=C\CCCC(=O)O`: the “inhibition” value is 24.2%.

Consider `Oc1ccc(CCNc2c3ccccc3nc3ccccc23)cc1O`, for which the concentration for half-maximal inhibition (IC50) was 6.72 µM (active).

`COc1ccc(NC2CCCN(C(=O)c3ccncc3)C2)cc1` (stereo unspecified): the IC50 is 12 µM (active).

Turning to `COc1cc(SC#N)ccc1N=Cc1c(C)[nH]n(-c2cccc3ccccc23)c1=O`, the “inhibition” value is 16%.

On to `COc1ccc(-n2c(=O)c3c4c(sc3n3c(=S)[nH]nc23)COC(C(C)C)C4)cc1` (stereo unspecified), for which the 50% inhibitory concentration (IC50) was 16.3 µM (active).

Regarding `COc1ccc(NC2CCCN(C(=O)CCn3cccn3)C2)cc1` (stereo unspecified), the IC50 is 5.33 µM (active).

Turning to `O=C(CCn1cnc2ccccc21)N/N=C/c1ccc(O)cc1`, the IC50 is 7.9 µM (active).

For the compound `COc1ccc(/C=N/Nc2nc(N3CCCC3)nc(N3CCCC3)n2)cc1O`, the IC50 was 3.91 µM (active).

Regarding `C/C(Cl)=C\Cn1c(N2CCCC2)nc2c1c(=O)[nH]c(=O)n2C`, the “inhibition” value was 12.8%.

For the compound `CCn1cnc2cc(NCc3ccc(N(C)C)cc3)ccc21`, the IC50 is 10.5 µM (active).

Regarding `Cc1nnc(C)c2c(C)n(-c3ccc4ncccc4c3)c(C)c12`, the “inhibition” value is -11.1%.

Take `COc1ccc(OC)c(C2CC(=O)N3CN(c4cccc(Cl)c4C)CSC3=C2C#N)c1` (stereo unspecified): the “inhibition” value is 16.4%.

Consider `Cc1cc(-c2ccc(N=Nc3c(S(=O)(=O)O)cc4cc(S(=O)(=O)O)cc(N)c4c3O)c(C)c2)ccc1N=Nc1c(S(=O)(=O)O)cc2cc(S(=O)(=O)O)cc(N)c2c1O`, for which the IC50 is 11.5 µM (active).

As for `O=C(CSc1nc2ccccc2o1)N/N=C/c1ccc(O)c(O)c1`, the IC50 was 7.74 µM (active).

Regarding `Cc1ccc(NC(=O)CN2C(=O)N/C(=C\c3cccn3-c3cccc(C(=O)O)c3)C2=O)cc1`, the “inhibition” value was 11.3%.

Consider `O=C(c1ccc(Cl)cc1)C1CCCN(C(=O)c2csnn2)C1` (stereo unspecified), for which the “inhibition” value was 7.02%.

With `COc1cc(/C=N/NC(=O)C(C)n2nnc3ccccc32)ccc1O` (stereo unspecified), the IC50 is 3.07 µM (active).

Regarding `O=c1c2ccccc2[nH]c2ccc(O)cc12`, the half-maximal inhibitory concentration (IC50) is 5.13 µM (active).

In the case of `O=C(N/N=C/c1ccc(O)c(O)c1)N/N=C/c1ccc(O)c(O)c1`, the IC50 is 1.85 µM (active).

In the case of `Cc1cc(C)nc(NC(=O)c2ccc(Cl)cc2)n1`, the “inhibition” value was -13.1%.

Consider `C=C(CC)C(=O)c1ccc(OCC(=O)O)c(Cl)c1Cl`, for which the “inhibition” value is 2.1%.
